Experimental data as given in the supplement of paper PMC10037445.
Whole data set: some 2,900 compounds, median “NF-kB SEAP reporter activity, fold change vs agonist alone” near 0.99, cut for the highest 2% near 2.6. The entries come from a sample that favours the highest values as a whole.

Legend:
RAW-Dual [1] = assay: NF-kB SEAP reporter activity, fold change vs agonist alone; cytotoxicity flag (confluency mask): not cytotoxic; higher = enhanced NF-kB activity
In short: (§1)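 After 50 nL of library stock was delivered by pin tool to RAW-Dual macrophages (50,000 cells/well, DMEM, 384-well plates), a PRR agonist was added 1 h later and the plates were kept at 37 °C, 5% CO2. Twenty hours later, IRF was read from supernatant by QuantiLuc luminescence and NF-κB by QuantiBlue absorbance at 620 nm. Reporter activity is stated as fold change over agonist-alone wells. Wells with IncuCyte confluency under 70% of agonist controls in both mask sets were counted as cytotoxic.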

RAW-Dual [2] = assay: NF-kB SEAP reporter activity, fold change vs agonist alone; higher = enhanced NF-kB activity; settings: library stock concentration (final ~1000-fold dilution): 10 mM
In short: as §1

RAW-Dual [3] = assay: NF-kB SEAP reporter activity, fold change vs agonist alone; cytotoxicity flag (confluency mask): cytotoxic (confluency <70% of control); higher = enhanced NF-kB activity
In short: as §1

[4] = agonist: ODN 1826 (TLR9) 0.5 ug/mL
[5] = agonist: Pam2CSK4 (TLR2/6) 0.1 ug/mL
[6] = agonist: Pam3CSK4 (TLR2/1) 0.1 ug/mL
[7] = cytotoxicity flag (confluency mask): not cytotoxic, agonist: Imiquimod (TLR7) […]
[8] = cytotoxicity flag (confluency mask): not cytotoxic, agonist: MPLA (TLR4) […]

## CC1CCN(C(=O)CC#N)CC1N(C)c1ncnc2[nH]ccc12 (configuration not stated) (library stock concentration (final ~1000-fold dilution): 10 mM)
RAW-Dual [1]; agonist: LPS (TLR4) 0.1 ug/mL
  NF-kB SEAP reporter activity: 0.799
RAW-Dual [1]; [4]
  NF-kB SEAP reporter activity: 1.27
RAW-Dual [1]; [5]
  NF-kB SEAP reporter activity: 1.33
RAW-Dual [1]; [6]
  NF-kB SEAP reporter activity: 1.51

## CC1CCN(C(=O)CC#N)CC1N(C)c1ncnc2[nH]ccc12 (configuration not stated)
RAW-Dual [2]; [7]
  NF-kB SEAP reporter activity: 1.31
RAW-Dual [2]; [8]
  NF-kB SEAP reporter activity: 1.05

## CC(=O)OC1CCC2(C)C(=CCC3C2CCC2(C)C(c4cccnc4)=CCC32)C1 (configuration not stated) (library stock concentration (final ~1000-fold dilution): 10 mM)
RAW-Dual [1]; agonist: LPS (TLR4) 0.1 ug/mL
  NF-kB SEAP reporter activity: 0.898
RAW-Dual [1]; [4]
  NF-kB SEAP reporter activity: 1.06
RAW-Dual [1]; [5]
  NF-kB SEAP reporter activity: 0.97
RAW-Dual [1]; [6]
  NF-kB SEAP reporter activity: 1.97

## CC(=O)OC1CCC2(C)C(=CCC3C2CCC2(C)C(c4cccnc4)=CCC32)C1 (configuration not stated)
RAW-Dual [2]; [7]
  NF-kB SEAP reporter activity: 1.12
RAW-Dual [2]; [8]
  NF-kB SEAP reporter activity: 1.05

## COc1cc2oc(=O)ccc2c(OC)c1CC(O)C(C)(C)O (configuration not stated)
RAW-Dual [2]; [7]
  NF-kB SEAP reporter activity: 0.936
RAW-Dual [2]; [8]
  NF-kB SEAP reporter activity: 0.984

## COc1cc2oc(=O)ccc2c(OC)c1CC(O)C(C)(C)O (configuration not stated) (library stock concentration (final ~1000-fold dilution): 10 mM)
RAW-Dual [1]; agonist: LPS (TLR4) 0.1 ug/mL
  NF-kB SEAP reporter activity: 1.11
RAW-Dual [1]; [4]
  NF-kB SEAP reporter activity: 0.972
RAW-Dual [1]; [5]
  NF-kB SEAP reporter activity: 1.08
RAW-Dual [1]; [6]
  NF-kB SEAP reporter activity: 1.38

## CC(C)(C)c1nc(-c2cccc(NS(=O)(=O)c3c(F)cccc3F)c2F)c(-c2ccnc(N)n2)s1
RAW-Dual [2]; cytotoxicity flag (confluency mask): cytotoxic (confluency <70% of control), agonist: Imiquimod (TLR7) […]
  NF-kB SEAP reporter activity: 2.07
RAW-Dual [2]; cytotoxicity flag (confluency mask): cytotoxic (confluency <70% of control), agonist: MPLA (TLR4) […]
  NF-kB SEAP reporter activity: 1.89

## CC(C)(C)c1nc(-c2cccc(NS(=O)(=O)c3c(F)cccc3F)c2F)c(-c2ccnc(N)n2)s1 (library stock concentration (final ~1000-fold dilution): 10 mM)
RAW-Dual [3]; agonist: LPS (TLR4) 0.1 ug/mL
  NF-kB SEAP reporter activity: 3.02
RAW-Dual [3]; [4]
  NF-kB SEAP reporter activity: 3.35
RAW-Dual [3]; [5]
  NF-kB SEAP reporter activity: 2
RAW-Dual [3]; [6]
  NF-kB SEAP reporter activity: 1.57

## CC(C)(C)c1nc(-c2cccc(NS(=O)(=O)c3c(F)cccc3F)c2F)c(-c2ccnc(N)n2)s1.CS(=O)(=O)O (library stock concentration (final ~1000-fold dilution): 10 mM)
RAW-Dual [1]; agonist: LPS (TLR4) 0.1 ug/mL
  NF-kB SEAP reporter activity: 3.17
RAW-Dual [1]; [4]
  NF-kB SEAP reporter activity: 3.05
RAW-Dual [1]; [5]
  NF-kB SEAP reporter activity: 2.08
RAW-Dual [1]; [6]
  NF-kB SEAP reporter activity: 1.78

## CC(C)(C)c1nc(-c2cccc(NS(=O)(=O)c3c(F)cccc3F)c2F)c(-c2ccnc(N)n2)s1.CS(=O)(=O)O
RAW-Dual [2]; [8]
  NF-kB SEAP reporter activity: 1.93

## CC(C)c1c(-c2ccccc2)[nH]c2c(C#N)cnn2c1=O.Cl (library stock concentration (final ~1000-fold dilution): 10 mM)
RAW-Dual [1]; agonist: LPS (TLR4) 0.1 ug/mL
  NF-kB SEAP reporter activity: 0.8
RAW-Dual [1]; [4]
  NF-kB SEAP reporter activity: 0.816
RAW-Dual [1]; [5]
  NF-kB SEAP reporter activity: 0.507
RAW-Dual [1]; [6]
  NF-kB SEAP reporter activity: 0.52

## CC(C)c1c(-c2ccccc2)[nH]c2c(C#N)cnn2c1=O.Cl
RAW-Dual [2]; [7]
  NF-kB SEAP reporter activity: 0.757
RAW-Dual [2]; [8]
  NF-kB SEAP reporter activity: 0.99

## CN1CCN(C(c2ccccc2)c2ccccc2)CC1.Cl.Cl
RAW-Dual [2]; [7]
  NF-kB SEAP reporter activity: 0.9
RAW-Dual [2]; [8]
  NF-kB SEAP reporter activity: 0.897

## CN1CCN(C(c2ccccc2)c2ccccc2)CC1.Cl.Cl (library stock concentration (final ~1000-fold dilution): 10 mM)
RAW-Dual [1]; agonist: LPS (TLR4) 0.1 ug/mL
  NF-kB SEAP reporter activity: 1.15
RAW-Dual [1]; [4]
  NF-kB SEAP reporter activity: 0.595
RAW-Dual [1]; [5]
  NF-kB SEAP reporter activity: 1.04
RAW-Dual [1]; [6]
  NF-kB SEAP reporter activity: 1.02

## O.S=c1nc[nH]c2nc[nH]c12 (library stock concentration (final ~1000-fold dilution): 10 mM)
RAW-Dual [1]; agonist: LPS (TLR4) 0.1 ug/mL
  NF-kB SEAP reporter activity: 1.05
RAW-Dual [1]; [4]
  NF-kB SEAP reporter activity: 0.808
RAW-Dual [1]; [5]
  NF-kB SEAP reporter activity: 0.594
RAW-Dual [1]; [6]
  NF-kB SEAP reporter activity: 0.684

## O.S=c1nc[nH]c2nc[nH]c12
RAW-Dual [2]; [7]
  NF-kB SEAP reporter activity: 0.752
RAW-Dual [2]; [8]
  NF-kB SEAP reporter activity: 0.963

## COc1ccc(-c2oc3c(CC=C(C)C)c(OC4OC(CO)C(O)C(O)C4O)cc(O)c3c(=O)c2OC2OC(C)C(O)C(O)C2O)cc1 (configuration not stated)
RAW-Dual [2]; [7]
  NF-kB SEAP reporter activity: 0.89
RAW-Dual [2]; [8]
  NF-kB SEAP reporter activity: 1.13

## COc1ccc(-c2oc3c(CC=C(C)C)c(OC4OC(CO)C(O)C(O)C4O)cc(O)c3c(=O)c2OC2OC(C)C(O)C(O)C2O)cc1 (configuration not stated) (library stock concentration (final ~1000-fold dilution): 10 mM)
RAW-Dual [1]; agonist: LPS (TLR4) 0.1 ug/mL
  NF-kB SEAP reporter activity: 1.57
RAW-Dual [1]; [4]
  NF-kB SEAP reporter activity: 0.992
RAW-Dual [1]; [5]
  NF-kB SEAP reporter activity: 1.14
RAW-Dual [1]; [6]
  NF-kB SEAP reporter activity: 1.28

## C=C1CCCC2(C)C=C3OC(=O)C(C)=C3CC12 (configuration not stated) (library stock concentration (final ~1000-fold dilution): 10 mM)
RAW-Dual [1]; agonist: LPS (TLR4) 0.1 ug/mL
  NF-kB SEAP reporter activity: 1
RAW-Dual [1]; [4]
  NF-kB SEAP reporter activity: 1.06
RAW-Dual [1]; [5]
  NF-kB SEAP reporter activity: 1.52
RAW-Dual [1]; [6]
  NF-kB SEAP reporter activity: 1.49

## C=C1CCCC2(C)C=C3OC(=O)C(C)=C3CC12 (configuration not stated)
RAW-Dual [2]; [7]
  NF-kB SEAP reporter activity: 0.726
RAW-Dual [2]; [8]
  NF-kB SEAP reporter activity: 1.14

## O=c1cc(-c2ccc(O)c(O)c2O)oc2ccccc12 (library stock concentration (final ~1000-fold dilution): 10 mM)
RAW-Dual [1]; agonist: LPS (TLR4) 0.1 ug/mL
  NF-kB SEAP reporter activity: 1.08
RAW-Dual [1]; [4]
  NF-kB SEAP reporter activity: 0.88
RAW-Dual [1]; [5]
  NF-kB SEAP reporter activity: 0.927
RAW-Dual [1]; [6]
  NF-kB SEAP reporter activity: 0.532

## O=c1cc(-c2ccc(O)c(O)c2O)oc2ccccc12
RAW-Dual [2]; [7]
  NF-kB SEAP reporter activity: 0.689
RAW-Dual [2]; [8]
  NF-kB SEAP reporter activity: 1.05

## CCOC(=O)C(CCc1ccccc1)NC(C)C(=O)N1C(C(=O)O)CC2CCCCC21 (configuration not stated) (library stock concentration (final ~1000-fold dilution): 10 mM)
RAW-Dual [1]; agonist: LPS (TLR4) 0.1 ug/mL
  NF-kB SEAP reporter activity: 1.25
RAW-Dual [1]; [4]
  NF-kB SEAP reporter activity: 1
RAW-Dual [1]; [5]
  NF-kB SEAP reporter activity: 1.01
RAW-Dual [1]; [6]
  NF-kB SEAP reporter activity: 0.933

## CCOC(=O)C(CCc1ccccc1)NC(C)C(=O)N1C(C(=O)O)CC2CCCCC21 (configuration not stated)
RAW-Dual [2]; [7]
  NF-kB SEAP reporter activity: 0.911
RAW-Dual [2]; [8]
  NF-kB SEAP reporter activity: 1.04

## CCCCCCCCCCCCCCCC(=O)OC1C(SC)OC(C(NC(=O)C2CC(CCC)CN2C)C(C)Cl)C(O)C1O.Cl (configuration not stated) (library stock concentration (final ~1000-fold dilution): 10 mM)
RAW-Dual [1]; agonist: LPS (TLR4) 0.1 ug/mL
  NF-kB SEAP reporter activity: 0.968
RAW-Dual [1]; [4]
  NF-kB SEAP reporter activity: 1.08
RAW-Dual [1]; [5]
  NF-kB SEAP reporter activity: 0.877
RAW-Dual [1]; [6]
  NF-kB SEAP reporter activity: 0.713

## CCCCCCCCCCCCCCCC(=O)OC1C(SC)OC(C(NC(=O)C2CC(CCC)CN2C)C(C)Cl)C(O)C1O.Cl (configuration not stated)
RAW-Dual [2]; [7]
  NF-kB SEAP reporter activity: 1.2
RAW-Dual [2]; [8]
  NF-kB SEAP reporter activity: 0.983
